# PfM18AAP inh = PfM18AAP inhibitors, malaria aminopeptidase, primary screen, biochemical, QFRET, recombinant enzyme | H-Glu-NHMec fluorogenic cleavage | 1.2% of 290,000 active | M18 aspartyl aminopeptidase (Plasmodium falciparum 3D7) | inhibition, % at 7.35 µM;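 active = inhibition above the campaign mean inhibition over all tested compounds plus 3 SD, cut at about 28% in these data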;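 also: 0% = plate median of test compound wells and 100% = 2 mM ZnCl2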
# PABP FP inh = PABP poly(A) RNA binding inhibitors, primary screen, biochemical, fluorescence polarization, uHTS | inhibition, % at 35 µM | 1% of 290,000 active | Polyadenylate-binding protein 1 (Homo sapiens), P11940;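 also: calls also rest on retests at 20 µM and on dose response follow-up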
# PABP1 MLLE inh = inhibitors of PABP1 MLLE–PAM2 peptide binding, primary screen, biochemical, fluorescence polarization, FITC-PAM2, GST-MLLE; Polyadenylate-binding protein 1 (Homo sapiens), P11940; inhibition, % at 20 µM; 0.36% of 360,000 active; in the data active = inhibition above about 35%, passing the limit was not always enough;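 also: plate controls were DMSO wells with GST-MLLE for no effect and wells lacking GST-MLLE protein for full effect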
# eIF4H FP inh = human eIF4H binding inhibitors, primary screen, translation initiation inhibitor project, biochemical, uHTS, fluorescence polarization | Eukaryotic translation initiation factor 4H (Homo sapiens), Q15056 | eIF4H fluorescence polarization binding assay | inhibition, % at 35 µM | 0.94% of 290,000 active | AID 2012, 2009;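 also: calls also rest on retests at 20 µM and on dose response follow-up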
# eIF4E-4G inh = eIF4E–eIF4G protein interaction inhibitors, primary screen, biochemical, uHTS, TR-FRET, eIF4GI fragment; Eukaryotic translation initiation factor 4E (Mus musculus) + Eukaryotic translation …; TR-FRET eIF4E-eIF4GI(517-606) binding, 2 h; inhibition, % at 21.7 µM; 0.37% of 220,000 active; AID 782, 2007;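 active = inhibition above about 30%, limit read from the data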;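 also: 0% = full FRET control wells and 100% = background wells lacking eIF4GI fragment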
# PERK inh = block of dimerizer-induced PERK translation repression, primary screen, PERK inhibitor project, CHO PERK-DD cells, SEAP luminescence, HTS. Eukaryotic translation initiation factor 2-alpha kinase 3 (Homo sapiens), Q9NZJ5. CHO PERK-DD fusion, SEAP luminescence translation reporter. inhibition, % at 5.6 µM. 0.17% of 220,000 active. AID 1416, 2008;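 active = inhibition above the mean inhibition of all tested compounds plus 3 SD, set separately per screening campaign, cut at about 2.9% in these data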;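 also: PERK kinase domain activated by AP20187 dimerizer at 100 nM; 0% = DMSO with dimerizer and 100% = rapamycin at 8.4 µM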
# * = called active by the depositor; ? = inconclusive; . = no result shown; [ ] = remark or other dose. The list is not random: actives were taken first. Their share in the collection is about 2.4%. Unless noted, no rule for the calls is given here.
SMILES,PfM18AAP inh,PABP FP inh,PABP1 MLLE inh,eIF4H FP inh,eIF4E-4G inh,PERK inh
Fc1cccc(F)c1/C=N/NC(=S)Nc1cccnc1,9.3,4.9,21.6,-2.4,-0.7,0.6
Cc1ccc(S(=O)(=O)Cc2ccc([N+](=O)[O-])cc2)cc1,3.2,74.6*,8.1,97.7*,.,.
Cc1sc2nc(SCC(=O)c3cc(C)n(CC4CCCO4)c3C)n(C(C)C)c(=O)c2c1C (stereo unspecified),-0.5,81.2*,-25.1,64.9*,-8.8,-0.4
C=C(C)C(=O)Nc1ccc2c(c1)OCCOCCOCCO2,5.1,48.9*,1.4,90.2*,5.2,1.8
CC(=O)Nc1cccc(-c2csc(C(O)c3cccc(Cl)c3)n2)c1 (stereo unspecified),.,.,-2.0,.,.,.
CC(=O)NCCn1c(C)cc2ccccc21,.,92.6*,26.5,93.8*,-2.7,.
CCOC(=O)c1cc(-c2ccc(/C=C3/C(=O)NC(=O)C(C#N)=C3C)o2)ccc1Cl,8.2,87.3*,18.4,?,58.6*[fluorescence artefact?],0.9
Nc1nc(=S)c2ncn([C@@H]3O[C@H](CO)[C@@H](O)[C@H]3O)c2[nH]1,.,.,37.9,.,.,.
COc1ccc(C(OCC(O)CNCCc2ccccc2)c2ccc(OC)cc2)cc1 (stereo unspecified),3.6,-6.7,-5.4,-2.8,.,.
N#Cc1c(-c2ccco2)c2c([nH]c1=S)CCCC2,.,-2.8,-12.9,35.6,7.2,.
COc1ccc(N(CC(=O)NCCc2cccc(C)c2)S(=O)(=O)c2c(C)noc2C)cc1,5.1,-2.2,-1.8,-10.6,.,.
O=S(=O)(c1ccccc1Cl)N1CCC(O)(c2cccnc2)CC1,3.7,3.2,3.9,-3.3,0.7,0.9
O=C(CSc1nc2ccccc2c(=O)n1CCCO)NCc1ccccc1,6.6,-1.1,37.5*,-13.0,3.4,0.2
Cc1ccc(OCC(=O)N/N=C\c2ccc(-c3cccc(C(=O)O)c3)o2)c(C)c1,7.9,1.8,-3.7,89.4*,2.7,0.9
O=C(O)c1ccc2[nH]c3c(c2c1)CSCC3,-11.9,41.2,33.4,56.2*,5.0,-0.8
CCN(C(=O)Nc1ccccc1)c1ccccc1,-1.9,17.5,3.5,3.3,1.6,0.9
CCCN(CCO)Cc1ccc2ccccc2c1,-6.8,13.1,6.0,1.5,6.0,-0.5
COc1ccccc1-c1noc(-c2ccccc2)n1,2.6,0.9,2.6,-1.5,86.7*,0.6
N#Cc1ccccc1OCC(=O)OCC(=O)c1ccc[nH]1,.,.,-1.3,.,.,.
O=C(O)CSc1nc2ccccc2c(=O)[nH]1,13.2,10.0,-3.0,0.9,-3.7,-0.3
COc1cc(O)sc1C=Nc1ccc(Cl)cc1Cl,-8.2,3.8,19.9,-0.1,-0.7,-0.6
COC(=O)c1c(NC(=O)CC2Nc3cc(C)c(C)cc3NC2=O)sc(C)c1C (stereo unspecified),17.6,0.2*,-72.3,86.5*,-4.0,0.8
CNc1nc(Cl)c(SC)c(NCc2cccc(OC)c2)n1,1.3,7.6,-10.5,-0.4,.,.
Cc1cc(C)c(S(=O)(=O)/N=C2\C=C(Nc3ccc(C(=O)O)cc3)C(=O)c3ccccc32)c(C)c1,-3.6,54.1*,8.2,60.4*,.,.
Cc1cnn(C(=O)c2cc(-c3ccccc3)nc3ccccc23)c1,-8.7,-7.0,4.9,-3.0,-7.9,-0.1
CC1=C(C(=O)O)N2C(=O)C(NC(=O)c3ccn(C)n3)C2SC1 (stereo unspecified),19.4,-4.9,48.5*,0.4,0.5,0.8
